According to PubChem BioAssay (NCI):
The panel holds about 83,000 compounds, 20% with a hit somewhere; the sample as a whole holds those more often.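 Step 1: grow cells in 96-well plates. Step 2: add test compound at a single concentration. Step 3: incubate 48 h. Step 4: record percent growth.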 Active and inactive are the calls of the source. The calls were made as follows: active = growth percent below 10; inactive = the rest.

How the values were obtained:
Assay in all cases: NCI-60 one-dose screen, 48 h (100 = growth as untreated, 0 = no growth, -100 = all killed)
[1] = tested on: SK-MEL-2 melanoma; conditions: 10 µM unless noted
[2] = tested on: EKVX NSCLC; conditions: 10 µM
[3] = tested on: SN12C renal; conditions: 10 µM unless noted
[4] = tested on: UO-31 renal; conditions: 10 µM unless noted
[5] = tested on: TK-10 renal; conditions: 10 µM unless noted
[6] = tested on: ACHN renal; conditions: 10 µM unless noted
[7] = tested on: CAKI-1 renal; conditions: 10 µM unless noted
[8] = tested on: A498 renal; conditions: 10 µM unless noted
[9] = tested on: CCRF-CEM leukemia; conditions: 10 µM
[10] = tested on: MOLT-4 leukemia; conditions: 10 µM unless noted

Measured: growth

COc1cc2ncnc(-n3ncc4cc(NC(=O)Nc5ccccc5)ccc43)c2cc1OC
inactive: [6] 17.1% | [7] 16.1% | [9] 22.9%
active: [1] -4.23% | [2] -1.75% | [3] 3.79% | [4] -44.4% | [5] -41.1% | [8] -33.4% | [10] 3.89%

COc1cc(-c2cc3cnccc3c3nc(N)c4ccncc4c23)cc(OC)c1OC
inactive: [1] 70.1% | [2] 55.3% | [3] 40.7% | [4] 11.9% | [5] 22.6% | [6] 34.5% | [7] 43.6% | [9] 36.5% | [10] 32.9%
active: [8] -16.8%

CC(=O)NNC(=O)c1sc(NC(C)=O)nc1C
inactive: [1] 35.3% | [2] 115% | [3] 99.4% | [4] 89.1% | [5] 95.2% | [6] 106% | [7] 115% | [8] 100% | [9] 88.1% | [10] 94.1%

CC(C)OC(=O)[C@H](C)N[P@@](=O)(OC[C@@]1(C)O[C@@H](n2cc(F)c(N)nc2=O)C[C@@H]1O[P@](=O)(N[C@@H](C)C(=O)OC(C)C)Oc1ccccc1)Oc1ccccc1
inactive: [1] 122% | [2] 109% | [3] 72.6% | [4] 98.6% | [5] 101% | [6] 92.4% | [7] 94.6% | [8] 45% | [9] 61.4% | [10] 67.5%

COc1cc(OC)c(NC(=O)n2ncc3cc(Nc4ncnc5ccccc45)ccc32)cc1Cl
inactive: [1] 102% | [2] 33% | [3] 95.6% | [4] 64.1% | [5] 30.8% | [6] 55.1% | [7] 53.6% | [8] 54.2% | [9] 102% | [10] 96.3%

CC(=O)Nc1nc(C)c(C(=O)N/N=C/c2cccs2)s1
inactive: [1] 19.3% | [2] 107% | [3] 92.6% | [4] 79.8% | [5] 144% | [6] 95.9% | [7] 111% | [8] 92.4% | [9] 84.6% | [10] 84.1%

COc1cc(NC(C)CCCN)c2nc(C)ccc2c1OC (stereo not given)
inactive: [1] 99.6% | [2] 97.1% | [3] 99% | [4] 95.7% | [5] 110% | [6] 105% | [7] 106% | [8] 92.7% | [9] 24.8%
active: [10] 6.98%

COc1cc(OC)c2c(=O)cc(-c3ccccc3)oc2c1
inactive: [1] 103% | [2] 103% | [3] 93% | [4] 70.2% | [5] 85.9% | [6] 103% | [7] 86.4% | [8] 77.1% | [9] 26.9% | [10] 80.4%

COc1ccc(Cn2cc3c(c2)-c2oncc2CC3)cc1OC
inactive: [1] 43% | [2] 43.7% | [3] 38.9% | [4] 44.1% | [5] 65.2% | [6] 44.3% | [7] 21.9% | [8] 21.4% | [9] 14.9% | [10] 31%

CCOC(=O)NC1=NCC(C)(C)S1
inactive: [1] 102% | [2] 98.2% | [3] 93.8% | [4] 86.9% | [5] 98.4% | [6] 107% | [7] 99.7% | [8] 68.4% | [9] 98.4% | [10] 83.8%

NC(=O)c1c(Nc2ccccc2)nn2cc(-c3nc4ccccc4s3)c(N)nc12
inactive: [1] 100% | [2] 89.5% | [3] 95.5% | [4] 81.3% | [5] 124% | [6] 96.3% | [7] 86.2% | [8] 92.5% | [9] 99.2% | [10] 93.3%

COc1ccc(OC)c(Cn2cc3c(c2-c2ccccc2)CCc2cnoc2-3)c1
inactive: [1] 74.2% | [2] 58.5% | [3] 73% | [4] 59% | [5] 86.1% | [6] 65.3% | [7] 28.9% | [8] 53.8% | [9] 48.7% | [10] 47%

O=C(Nn1cnc2ccccc21)N1CCCC1
inactive: [1] 116% | [2] 94% | [3] 106% | [4] 88.1% | [5] 113% | [6] 99.1% | [7] 98.8% | [8] 115% | [9] 127% | [10] 87.1%

CC1=C(C)C(=O)C(C(C)C2=C(C)C(=O)C(C)=C(C)C2=O)=C(C)C1=O
inactive: [1] 97.8% | [2] 61.7% | [3] 120% | [4] 83.8% | [5] 75.7% | [6] 110% | [7] 142% | [8] 84.6% | [9] 67.4% | [10] 32.9%

CC(=O)OC1CC2C3CCC4C[C@@H](NC(=O)C=C(C)C)CC[C@]4(C)C3CC[C@]2(C)[C@H]1C(C)N(C)C (stereo not given in full)
inactive: [2] 29.3% | [3] 14.3% | [5] 48.4% | [6] 21.4% | [8] 33.2%
active: [1] 5.9% | [4] 8.5% | [7] -19.6% | [9] 0.674% | [10] -31.9%

COc1cccc(Cn2cc3c(c2)-c2oncc2CC3)c1
inactive: [1] 35.5% | [2] 27.2% | [3] 34.5% | [4] 38.8% | [5] 69.4% | [6] 42.7% | [7] 13.9% | [8] 36.4% | [9] 15.2% | [10] 26.6%

O=C(O)c1occ(Cl)c1Cl
inactive: [1] 120% | [2] 100% | [3] 109% | [4] 97% | [5] 111% | [6] 109% | [7] 104% | [8] 90.4% | [9] 105% | [10] 111%

CCOC(=O)c1c(C)oc2ncnc(Nc3ccc(NC(=O)Nc4cccc(Cl)c4)cc3)c12
inactive: [1] 72.7% | [2] 72.3% | [3] 74% | [4] 50.4% | [5] 79.2% | [6] 57.5% | [7] 90.8% | [8] 63% | [9] 31.5% | [10] 49.3%

COc1ccc2sc(-n3nc4nc5n(c(=O)c4c3N)-c3ccccc3Sc3ccccc3-5)nc2c1
inactive: [1] 81.5% | [2] 42.1% | [3] 76.7% | [4] 31.8% | [5] 102% | [6] 72.3% | [7] 57.7% | [8] 117% | [9] 68.1% | [10] 49.4%

CCc1ccc(C(=Nc2ccc(N(C)C(=O)CN3CCN(C)CC3)cc2)c2c(O)[nH]c3ccc(C(=O)OC)cc23)cc1
active: [1] -55.4% | [2] -17.4% | [3] -57.4% | [4] -94.9% | [5] -64.7% | [6] -69.1% | [7] -82.9% | [8] -82.2% | [9] -15.5% | [10] -37.6%

C/C(=N\Nc1ccc(Cl)cn1)c1ccc2ccccc2n1
active: [4] 2.27% | [6] 8.37% | [7] 7.16% | [8] -15.7% | [9] 3.63% | [10] 3.63%
inactive: [1] 35.5% | [2] 11.1% | [3] 18% | [5] 56.3%

CCCC(C)c1cc(Cc2cc(Cl)cc(Cl)c2O)c(O)c(Cc2cc(Cl)cc(Cl)c2O)c1 (stereo not given)
inactive: [5] 17.4% | [7] 15.6%
active: [1] 1.41% | [2] 6.21% | [3] 5.5% | [4] 6.1% | [6] 0.12% | [8] -29.8% | [9] 6.76% | [10] -8.73%

Nc1cc(N)c2nc(NCCc3ccc(Cl)c(Cl)c3)cnc2c1
inactive: [1] 54.9% | [2] 28.6% | [3] 16.5% | [4] 55.8% | [5] 98.6% | [6] 62.6% | [7] 133% | [8] 88.2%
active: [9] -63.3% | [10] -69.9%

C/C=C(/C)C(=O)OC1C=C(CO)C(=O)C(OC(=O)/C(C)=C\C)C1C(C)C (stereo not given)
active: [1] -48.9% | [2] -55.1% | [3] -56.9% | [4] -100% | [5] -88.8% | [6] -100% | [7] -98.7% | [8] -77.6% | [9] -3.36% | [10] -16.8%

CCOC(=O)C1=C(c2ccccc2)NC(=O)NC1CN1C(=O)c2ccccc2C1=O (stereo not given)
inactive: [1] 101% | [2] 130% | [3] 107% | [4] 102% | [5] 111% | [6] 111% | [7] 105% | [8] 118% | [9] 54.4%
active: [10] 2.02%

CC(=O)Nc1ccc(CC#N)cc1Br
inactive: [1] 106% | [2] 112% | [3] 107% | [4] 95% | [5] 96.4% | [6] 109% | [7] 96.5% | [8] 79.9% | [9] 107% | [10] 118%

O=C(Nc1cccc(Cn2c(=O)[nH]c3ccc(Oc4ncccn4)cc3c2=O)c1)c1cccc(F)c1
inactive: [1] 74.3% | [2] 78.6% | [3] 78% | [4] 58.9% | [5] 81% | [6] 80.9% | [7] 89% | [8] 66% | [9] 75.7% | [10] 54.7%
